Bioassay records: PubChem, The Scripps Research Institute Molecular Screening Center
The list is not random: actives were taken first. Their share in the collection is about 3.5%.
FBW7 act: FBW7 E3 ligase activators, primary screen, biochemical, AlphaScreen, human. 650,000 compounds, 0.13% hits. F-box/WD repeat-containing protein 7 (Homo sapiens), Q969H0. normalized activity (activation), % at 26.1 µM. AlphaScreen FBW7–phospho-cyclin E peptide binding, activator screen; in the data active means normalized activity above about 1.9%;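 further: purified mutant Fbw7 with reduced substrate affinity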
MITF primary: MITF inhibitors, primary screen, biochemical, AlphaScreen, human | Microphthalmia-associated transcription factor (Homo sapiens), O75030 | AlphaScreen MITF homodimerization, bead proximity signal | inhibition, % at 2.6 µM | 650,000 compounds, 0.91% hits; in the data active means inhibition above about 50%
TEAD-YAP inh: TEAD-YAP interaction inhibition, primary screen, TEAD-YAP interaction inhibitor project, luminescence, HEK-TIYL cells | TEAD-Gal4/YAP UAS-luciferase luminescence | inhibition, % at 9.12 µM | 640,000 compounds, 1.4% hits | AID 1259422, 2018; in the data active means inhibition above about 32%
GPR151 activ: activators of human GPR151, primary screen, cell-based, PathHunter beta-arrestin, luminescence | G-protein coupled receptor 151 (Homo sapiens), Q8TDV0 | PathHunter beta-arrestin GPR151 cells | activation, % at 11.2 µM | 650,000 compounds, 1% hits; in the data active means activation above about 4.9%
Target sequence (Q8TDV0 whole entry, looked up): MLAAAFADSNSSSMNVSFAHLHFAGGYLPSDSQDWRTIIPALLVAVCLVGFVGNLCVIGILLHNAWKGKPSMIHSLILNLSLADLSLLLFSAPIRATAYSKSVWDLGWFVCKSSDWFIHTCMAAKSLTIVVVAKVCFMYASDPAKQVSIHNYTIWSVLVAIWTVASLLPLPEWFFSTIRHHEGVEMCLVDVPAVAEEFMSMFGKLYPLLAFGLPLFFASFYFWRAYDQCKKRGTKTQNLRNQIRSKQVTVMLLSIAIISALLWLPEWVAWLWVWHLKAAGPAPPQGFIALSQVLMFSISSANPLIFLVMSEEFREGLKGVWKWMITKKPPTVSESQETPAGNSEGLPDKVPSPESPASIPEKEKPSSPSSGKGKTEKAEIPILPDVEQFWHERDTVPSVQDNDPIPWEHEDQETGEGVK
MITF confirm: MITF inhibitors, retest of hits, confirmation, biochemical, AlphaScreen, triplicate; 4,700 compounds, 16% hits; shares compounds with MITF primary; inhibition, % at 2.6 µM; AlphaScreen MITF homodimerization, biotin/His-MITF beads;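 active means inhibition above a cutoff derived from the DMSO control wells, cut at about 28% in these data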;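 further: inhibitors lower the bead chemiluminescence by keeping MITF from dimerizing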
AS interf DR: AlphaScreen optical interference compounds, dose response, counter-screen, biochemical, HTS | shares compounds with MITF primary | AlphaScreen optical interference counterscreen, cell-free | IC50, µM | 480 compounds, 6% hits | AID 1259373, 2018; call rule not given here
AS interf ctr: AlphaScreen optical interference compounds, counter-screen for MITF inhibitor project, biochemical, triplicate | 4,700 compounds, 7.6% hits | shares compounds with MITF primary | inhibition, % at 2.6 µM | LysRS AlphaScreen counterscreen, signal interference;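 active means inhibition above a cutoff derived from the DMSO control wells, cut at about 30% in these data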
Large screens that a line does not name were inactive (follow-up assays come after a bar, where shown).

O=C(Nc1ccc(N2CCOCC2)cc1)NC1CCCCC1	MITF primary 72.1 | MITF confirm inactive | AS interf ctr inactive
CC1(CC(=O)N/N=C/c2cccc(Br)c2)OCCO1	none
COc1ccc(CN2CCN(Cc3ccco3)CC2)c(OC)c1OC	MITF primary 54.9 | MITF confirm inactive | AS interf ctr inactive
CCN1CCN(CCOc2cccc(Cl)c2Cl)CC1	MITF primary 72 | MITF confirm inactive | AS interf ctr inactive
COc1ccc(C2CC(=O)C3=C(C2)NC(C)=C(C(=O)OC2CCCC2)C3c2ccc(F)cc2)cc1OC (stereo not given)	TEAD-YAP inh 37
CN(C)CCCN(CCCN(C)C)Cc1cccc2ccccc12	MITF primary 55 | MITF confirm inactive | AS interf ctr inactive
O=S(=O)(NCCCN1CCOCC1)c1ccc(Cl)cc1	none
O=C(N/N=C/c1ccccc1O)c1cccc(Br)c1	none
COC(=O)c1ccc([C@@H]2Nc3ccc(C(C)=O)cc3[C@@H]3C=CC[C@@H]32)cc1	none
O=C(NNC(=S)NCc1ccco1)c1ccccn1	MITF primary 117.0 | MITF confirm 46.3 | AS interf ctr 66.7
O=c1nc2s/c(=C\c3ccc(-c4ccc(F)c(Cl)c4)o3)c(=O)n2c2sc3c(c12)CCCC3	none
CCc1nnc2sc(-c3ccc(NC(=O)C(C)(C)C)cc3)nn12	MITF primary 54 | MITF confirm inactive | AS interf ctr inactive
CC1=C(C#N)C(c2cc3c(cc2[N+](=O)[O-])OCO3)C2=C(CCCC2=O)N1 (stereo not given)	MITF primary 60.0 | MITF confirm 80.3 | AS interf DR inactive | AS interf ctr inactive
CCOc1ccc(/C=C2\SC(=S)N(CCC(=O)O)C2=O)cc1	none
O=C(CNCCN1CCOCC1)Nc1ccc(N2CCCC2)cc1	MITF primary 73.2 | MITF confirm 28.7 | AS interf ctr 59.6
COc1ccc2c(c1)CC(C(=O)Nc1ccc(-c3cn[nH]c3)cc1SCCC(=O)N(C)C)CO2 (stereo not given)	none
O=C(Cn1c(=S)[nH]c2ccccc2c1=O)N(CCO)Cc1ccccc1	MITF primary 63 | MITF confirm inactive | AS interf ctr inactive
COCCN1COc2c(cc(Cl)c3cccnc23)C1	MITF primary 66.0 | MITF confirm 47.9 | AS interf ctr 91.5
COc1ccc(N2C(=O)c3ccccc3NC2c2cccc([N+](=O)[O-])c2)cc1 (stereo not given)	none
CSc1ccc(CN2CCN(Cc3ccncc3)CC2)cc1	MITF primary 60 | MITF confirm inactive | AS interf ctr inactive
CC(C)(C)CN1CCNC(=O)C1CC(=O)N1CCc2c(Cl)cccc2C1 (stereo not given)	none
CCOc1cccc(OCCN2CCNCC2)c1	MITF primary 75 | MITF confirm inactive | AS interf ctr inactive
COc1ccc(NC(=O)c2cc(-c3ccccc3F)no2)cc1OC	none
COCCNC(=O)[C@@H]1C[C@H](NCc2cc(C)ccc2C)CN1C1Cc2ccccc2C1	none
O=C1CCCN1c1cccc(NS(=O)(=O)c2cccc3ccccc23)c1	MITF primary 51 | MITF confirm inactive | AS interf ctr inactive
COc1ccc(CN2CCN(Cc3ccc(OC)cc3OC)CC2)cc1	MITF primary 65 | MITF confirm inactive | AS interf ctr inactive
COC(=O)CN(CCN(CC(=O)O)CC(=O)OC)CC(=O)O	MITF primary 55 | MITF confirm 41 | AS interf ctr inactive
Cc1ccc(C)n1-c1ccc(C(=O)O)cc1	none
O=C(CC1(O)C(=O)Nc2ccc([N+](=O)[O-])cc21)c1ccccc1 (stereo not given)	MITF primary 68.7 | MITF confirm inactive | AS interf ctr inactive
CCOc1cccc(OCCCN2CCNCC2)c1	MITF primary 54 | MITF confirm inactive | AS interf ctr inactive
CCC1(C)Cc2c(sc3nn[nH]c(=O)c23)CO1 (stereo not given)	MITF primary 94 | MITF confirm inactive | AS interf ctr inactive
C=CCc1ccc(OCCNC2CCCC2)c(OC)c1	none
CCc1nc2sc(C(c3ccccc3)N3CCN(CC)CC3)c(O)n2n1 (stereo not given)	none
CC(C)n1cnc2c(NCCCN3CCCC3=O)nc(N3CCCC3CO)nc21 (stereo not given)	none
CCOC(=O)c1c(NC2=NS(=O)(=O)c3ccccc32)sc2c1CCCC2	none
Cc1ccccc1NCc1ccc(O)c2ncccc12	MITF primary 68 | MITF confirm 62 | AS interf ctr 97
NC(=O)c1ccc(-c2cccs2)s1	MITF primary 59 | MITF confirm 39 | AS interf DR inactive | AS interf ctr inactive
CCOC(=O)N/N=C/c1c2ccccc2cc2ccccc12	none
COc1cc(CN2CCN(Cc3ccc4ccccc4c3)CC2)cc(OC)c1OC	MITF primary 60.5 | MITF confirm inactive | AS interf ctr inactive
O=S(=O)(Cc1ccc(F)cc1)NCC(c1ccsc1)N1CCOCC1 (stereo not given)	MITF primary 78.1 | MITF confirm inactive | AS interf ctr inactive
CCN1CCN(C/C=C/c2ccccc2OC)CC1	MITF primary 51.1 | MITF confirm inactive | AS interf ctr inactive
Nc1c(C(=O)Nc2ccccc2)sc2nc3c(cc12)CCC3	none
CCn1c(SCC(=O)Nc2ccc(C(C)=O)cc2)nc2cccnc21	none
COCCNC(=O)N1CCN(Cc2nc3ccccc3n2C)CC1	MITF primary 78.4 | MITF confirm inactive | AS interf ctr inactive
CCCOc1cccc(OCCN2CCN(CC)CC2)c1	MITF primary 79 | MITF confirm inactive | AS interf ctr inactive
COc1ccccc1C(=O)Nc1ccn(Cc2ccccc2)n1	none
Cc1nc2ccc([N+](=O)[O-])cc2s1	none
